Here are results for eight compounds from PubChem BioAssay (NCATS).

Experiment [1] has as its target DNA dC->dU-editing enzyme APOBEC-3G (Homo sapiens) (UniProt Q9HC16). The experiment is described as follows: qHTS for inhibitors of Vif-A3G interactions: Validation (AID 588379; active = well fitted curve in the direction sought with a large enough effect; an effect the other way counts as inactive or inconclusive; also: 0% is about no effect). In outline:
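Yellow fluorescence (Ex 488, Em 500-530) of Vif-coexpressing HeLa A3G-eYFP cells, scanned by Acumen cytometer, reports blocked A3G degradation. Cells plated at 700/well overnight at 37 deg C before compound addition, then a further overnight compound incubation at 37 deg C.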
In general terms: qHTS replaces the single test concentration by a dilution series.

Experiment [2] has as its target Estrogen receptor (Homo sapiens) (UniProt P03372). The experiment is described as follows: qHTS assay for small molecule antagonists of estrogen receptor alpha signaling (AID 588513; active = well fitted curve in the direction sought with a large enough effect in the signal ratio, with a control signal flat, not every such curve was filed as active; the % refers to the signal ratio; also: % is scaled to controls: 0 for no effect and ±100 for the full control effect). The method in brief:
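Fluorescence from CCF4 substrate after 2 h at room temperature gave reporter activity; cells had been exposed to compound and 0.5nM 17-beta-estradiol for 18 h at 37 C. Hill-equation fitting yielded IC50 and maximal response.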

For experiment [3] the target is unchanged. The experiment is described as follows: qHTS assay for small molecule agonists of estrogen receptor alpha signaling (AID 588514).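 Also: 0% = vehicle only and 100% = reference agonist; nearly all actives have a fitted effect of over 70% in size.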 In outline: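 Efficacy is expressed against 20 nM 17-beta-estradiol (100%) and DMSO basal (0%); EC50 from Hill equation. Assay: beta-lactamase reporter in ER-alpha-UAS-bla HEK 293 cells, 18 h compound incubation, CCF4 detection.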

Experiment [4] deals with Bile acid receptor (Homo sapiens) (UniProt Q96RI1). The experiment in a line: qHTS assay for small molecule antagonists of farnesoid X receptor signaling (AID 588526). Also: % is scaled to controls: 0 for no effect and ±100 for the full control effect. The method in brief: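 Beta-lactamase reporter antagonist mode: HEK293T FXR-UAS-bla cells, titrated compound, CDCA stimulation, 16 h 37 C, CCF4 dye 2 h RT. Data normalized to CDCA 50 uM and DMSO; Hill-fit IC50.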

Experiment [5] concerns the target Glucocorticoid receptor (Homo sapiens) (UniProt P04150). The experiment in a line: qHTS assay for small molecule agonists of glucocorticoid receptor signaling (AID 588532; active = well fitted curve in the direction sought with a large enough effect in the signal ratio, with a control signal flat; the % refers to the signal ratio;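 also: 100% = dexamethasone at 0.1 µM and 0% = DMSO only wells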). Conditions: HeLa MMTV-bla, beta-lactamase ratio, agonist, 18 h; stronger effect = higher value; percent of dexamethasone control, DMSO zero. The method in brief: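 Agonist-mode qHTS: GRE-driven beta-lactamase in HeLa cells exposed 18 h to titrated compounds (up to 92 uM), then CCF4 ratio read after 2 h at RT; Hill-fitted EC50, efficacy relative to 0.1 uM dexamethasone.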

Experiment [6] has the same target. The experiment is described as follows: qHTS assay for small molecule antagonists of glucocorticoid receptor signaling (AID 588533; active = well fitted inhibition curve with a large enough effect in the signal ratio, with a control signal flat, not every such curve was filed as active; the % refers to the signal ratio;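 also: cells stimulated with 2 nM dexamethasone as agonist; % is scaled to controls: 0 for no effect and ±100 for the full control effect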). In outline:
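Antagonist-mode qHTS: compound titrations added to GRE-bla HeLa cells, then dexamethasone 2 nM final; 18 h, 37 C. CCF4 FRET fluorescence normalized to dexamethasone and DMSO; IC50 from Hill fit.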

Experiment [7] in a line: qHTS assay for small molecule antagonists of peroxisome proliferator-activated receptor delta signaling (AID 588535; active = well fitted inhibition curve with a large enough effect in the signal ratio, with a control signal flat, not every such curve was filed as active; the % refers to the signal ratio;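 as to max response: cells co-treated with a PPAR-delta agonist as stimulator during compound exposure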). Conditions: HEK293T PPARd-UAS-bla, beta-lactamase FRET ratio, 18 h; 460 nm channel. In outline: (§1)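 Titrations were run on PPAR-delta-UAS-bla HEK293T cells in charcoal/dextran-stripped serum, incubated 18 h at 37 C. CCF4 fluorescence (460/530 nm) after 2 h RT; Hill equation yields IC50 and maximal response.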

Experiment [8] deals with Peroxisome proliferator-activated receptor delta (Homo sapiens) (UniProt Q03181). Described as above. The method in brief: as §1
Chain of Peroxisome proliferator-activated receptor delta (Homo sapiens) (Q03181 whole entry, looked up): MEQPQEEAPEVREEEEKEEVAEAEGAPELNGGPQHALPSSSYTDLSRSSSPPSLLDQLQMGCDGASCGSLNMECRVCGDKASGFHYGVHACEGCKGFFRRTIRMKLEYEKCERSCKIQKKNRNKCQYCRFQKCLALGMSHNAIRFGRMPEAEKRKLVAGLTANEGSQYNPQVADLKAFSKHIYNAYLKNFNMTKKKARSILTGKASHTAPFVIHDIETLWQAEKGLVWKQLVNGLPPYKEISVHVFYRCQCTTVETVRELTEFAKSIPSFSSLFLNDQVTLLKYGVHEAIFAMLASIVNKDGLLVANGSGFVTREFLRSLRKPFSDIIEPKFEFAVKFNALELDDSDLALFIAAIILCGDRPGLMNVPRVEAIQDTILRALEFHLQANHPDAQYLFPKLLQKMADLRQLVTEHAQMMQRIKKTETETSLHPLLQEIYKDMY
For experiment [9], the target named is Peroxisome proliferator-activated receptor gamma (Homo sapiens) (UniProt P37231). The experiment in a line: qHTS assay for small molecule agonists of peroxisome proliferator-activated receptor gamma signaling (AID 588536; active = well fitted curve in the direction sought with a large enough effect in the signal ratio, with a control signal flat, not every such curve was filed as active; the % refers to the signal ratio;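 also: 0% = DMSO basal wells and 100% = rosiglitazone at 2 µM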). In outline:
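Using GeneBLAzer HEK293 cells, response was quantified by CCF4 fluorescence and normalized between basal DMSO (0%) and rosiglitazone 2 uM (100%); curves yielded half-maximal stimulation concentration and efficacy.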

A short description of experiment [10]: qHTS assay for small molecule agonists of retinoid X receptor alpha signaling (AID 588544).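 As to activation: 0% = DMSO basal wells and 100% = reference agonist.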 The following applies: HEK293T RXRa-UAS-bla, beta-lactamase reporter, 18 h; 530 nm emission.
In experiment [11] the target is Retinoic acid receptor RXR-alpha (Homo sapiens) (UniProt P19793). The description is as above.
Chain of Retinoic acid receptor RXR-alpha (Homo sapiens) (P19793 whole entry, looked up): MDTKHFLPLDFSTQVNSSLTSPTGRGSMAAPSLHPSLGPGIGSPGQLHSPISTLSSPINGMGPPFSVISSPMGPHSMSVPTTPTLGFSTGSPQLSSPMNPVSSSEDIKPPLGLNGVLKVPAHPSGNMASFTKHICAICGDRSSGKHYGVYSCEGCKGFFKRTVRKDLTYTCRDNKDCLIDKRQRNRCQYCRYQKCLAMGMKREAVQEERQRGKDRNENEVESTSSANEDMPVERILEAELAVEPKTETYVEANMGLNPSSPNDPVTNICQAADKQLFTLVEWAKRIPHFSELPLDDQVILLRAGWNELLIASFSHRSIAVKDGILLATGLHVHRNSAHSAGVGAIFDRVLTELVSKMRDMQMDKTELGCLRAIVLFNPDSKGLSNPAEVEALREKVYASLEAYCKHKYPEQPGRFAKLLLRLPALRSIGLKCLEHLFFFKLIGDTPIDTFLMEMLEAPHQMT
Experiment [12] has as its target Thyroid hormone receptor beta (Homo sapiens) (UniProt P10828). The experiment in a line: qHTS assay for small molecule agonists of thyroid hormone receptor beta signaling (AID 588545).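 Also: 0% = DMSO only and 100% = 10 nM T3.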 The method in brief: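 Compounds were tested as agonists in TR-UAS-bla-GripTite HEK 293 cells. After 18 hrs at 37 C, CCF4 substrate was added and fluorescence read after 2 hrs at room temperature.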

Experiment [13] can be described thus: qHTS assay for small molecule antagonists of retinoid X receptor alpha signaling (AID 588546; active = well fitted inhibition curve with a large enough effect in the signal ratio, with a control signal flat, not every such curve was filed as active; the % refers to the signal ratio;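 also: cells stimulated with 9-cis-retinoic acid as agonist; % is scaled to controls: 0 for no effect and ±100 for the full control effect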). The following applies: HEK293T RXRa-UAS-bla, beta-lactamase ratio, antagonist mode; measured here: W530 green channel, cytotoxicity proxy. In outline:
(§2)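 Beta-lactamase reporter inhibition, read as CCF4 fluorescence ratio (ex 405, em 460/530 nm) after 2 h at RT. HEK293T UAS-bla cells, 2500/well, were stimulated with 9-cis-RA at 500 or 100 nM final alongside test compound for 18 h at 37 C.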

The target in experiment [14] is Retinoic acid receptor RXR-alpha (Homo sapiens) (UniProt P19793). Described as above. The following applies: HEK293T RXRa-UAS-bla, beta-lactamase ratio, antagonist mode. In outline:
as §2

Experiment [15] is described as follows: qHTS for Inhibitors of ATXN expression: Validation (AID 588378; active = well fitted curve in the direction sought with a large enough effect; an effect the other way counts as inactive or inconclusive; also: potency is read from the fitted curve at half-maximal effect; nearly all actives have a fitted effect of over 75% in size). In outline: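 Compounds were pinned onto attached HEK293 cells carrying an ATXN2-firefly luciferase construct and incubated 24 hrs at 37 degrees C. Each well then received a fluorescent viability reagent followed by luciferase substrate for end-point luminescence.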
Experiment [16] deals with Peroxisome proliferator-activated receptor gamma (Homo sapiens) (UniProt P37231). The experiment in a line: qHTS assay for small molecule antagonists of peroxisome proliferator-activated receptor gamma signaling (AID 588537; active = well fitted inhibition curve with a large enough effect in the signal ratio, with a control signal flat, not every such curve was filed as active; the % refers to the signal ratio;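 also: reporter cells co-stimulated with 50 nM rosiglitazone agonist during compound treatment; % of control where 0% means no effect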). The method in brief:
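Antagonist-mode β-lactamase reporter screen run as a titration series. HEK293 PPARγ-UAS-bla cells are stimulated with rosiglitazone (50 nM final) for 16 h, then CCF4 is read at 460/530 nm. Data are scaled between DMSO and rosiglitazone and fitted to the Hill equation.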

Experiment [17] deals with Vitamin D3 receptor (Homo sapiens) (UniProt P11473). The experiment is described as follows: qHTS assay for small molecule antagonists of vitamin D receptor signaling (AID 588541). In outline: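 Antagonist-mode beta-lactamase reporter assay: HEK293T VDR-UAS-bla cells were exposed to titrated compound alongside 1-alpha,25-dihydroxyvitamin D3 at 3 nM final for 16 h. Values were normalized to the 50 nM agonist control and DMSO basal, with IC50 and efficacy from Hill equation fits.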
Chain of Vitamin D3 receptor (Homo sapiens) (P11473 whole entry, looked up): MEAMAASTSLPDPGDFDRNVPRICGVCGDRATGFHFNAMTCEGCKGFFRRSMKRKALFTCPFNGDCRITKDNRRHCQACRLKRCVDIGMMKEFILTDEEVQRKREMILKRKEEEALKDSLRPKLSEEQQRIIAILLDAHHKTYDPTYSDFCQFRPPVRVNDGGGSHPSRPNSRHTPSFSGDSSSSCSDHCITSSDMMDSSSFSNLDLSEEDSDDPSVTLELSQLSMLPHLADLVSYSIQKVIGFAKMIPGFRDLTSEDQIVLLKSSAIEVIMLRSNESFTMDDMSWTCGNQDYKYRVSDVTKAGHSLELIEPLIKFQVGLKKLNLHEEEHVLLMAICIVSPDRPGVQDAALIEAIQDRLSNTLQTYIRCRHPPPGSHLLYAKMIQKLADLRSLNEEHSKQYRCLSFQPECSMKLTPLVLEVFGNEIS

Experiment [18] shares this target. The experiment in a line: qHTS assay for small molecule agonists of vitamin D receptor signaling (AID 588543).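 Also: 0% = DMSO basal and 100% = reference agonist control.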 The method in brief: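 Reporter cells (HEK293T, VDR-UAS-bla) were seeded in medium with 2% charcoal-stripped serum and incubated 5 h, then compounds in concentration series were added for 16 h at 37 °C. Stimulation was scaled between DMSO basal and 50 nM 1α,25-dihydroxyvitamin D3.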

Experiment [19] concerns the target Androgen receptor (Homo sapiens) (UniProt P10275). The experiment is described as follows: qHTS assay for small molecule agonists of androgen receptor signaling (AID 588515; active = well fitted curve in the direction sought with a large enough effect in the signal ratio, with a control signal flat; the % refers to the signal ratio; also: % is scaled to controls: 0 for no effect and ±100 for the full control effect). Conditions: AR-UAS-bla HEK293, beta-lactamase ratio, agonist 16 h; stronger effect = higher value. In outline:
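Stimulation of an AR-responsive β-lactamase reporter in GripTite HEK293 cells was measured after 16 h compound exposure at 37 °C, via CCF4 fluorescence after 2 h RT. EC50 from Hill fits, normalized to R1881 at 30 nM.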

The target is the same in experiment [20]. The experiment is described as follows: qHTS assay for small molecule antagonists of androgen receptor signaling (AID 588516; active = well fitted curve in the direction sought with a large enough effect in the signal ratio, with a control signal flat, not every such curve was filed as active; the % refers to the signal ratio; also: % is scaled to controls: 0 for no effect and ±100 for the full control effect). The method in brief:
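Cells were plated and incubated 5 h, compounds added in titration, then R1881 (10 nM final) as agonist. After 16 h at 37 C, CCF4 substrate was loaded for 2 h at room temperature and fluorescence measured.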

Values joined by “and” are separate entries in the source; they are usually repeats but may differ in a detail not shown here. Identical values can stand only once. Results filed as inconclusive are left out. Active and inactive are the calls of the source. Unless noted, calls follow the shape of the full dose curve.

Chain of DNA dC->dU-editing enzyme APOBEC-3G (Homo sapiens) (Q9HC16 whole entry, looked up): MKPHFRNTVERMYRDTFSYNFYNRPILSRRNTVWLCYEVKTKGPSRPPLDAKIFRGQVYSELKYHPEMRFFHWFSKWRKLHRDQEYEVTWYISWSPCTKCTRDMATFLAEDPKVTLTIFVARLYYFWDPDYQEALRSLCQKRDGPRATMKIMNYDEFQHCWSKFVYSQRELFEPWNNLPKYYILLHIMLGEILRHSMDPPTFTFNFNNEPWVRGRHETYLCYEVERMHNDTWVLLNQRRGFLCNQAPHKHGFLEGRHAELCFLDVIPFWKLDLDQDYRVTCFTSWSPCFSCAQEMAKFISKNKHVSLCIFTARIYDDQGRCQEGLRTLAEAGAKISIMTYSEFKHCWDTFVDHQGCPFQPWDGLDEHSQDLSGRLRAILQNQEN
Chain of Estrogen receptor (Homo sapiens) (P03372 whole entry, looked up): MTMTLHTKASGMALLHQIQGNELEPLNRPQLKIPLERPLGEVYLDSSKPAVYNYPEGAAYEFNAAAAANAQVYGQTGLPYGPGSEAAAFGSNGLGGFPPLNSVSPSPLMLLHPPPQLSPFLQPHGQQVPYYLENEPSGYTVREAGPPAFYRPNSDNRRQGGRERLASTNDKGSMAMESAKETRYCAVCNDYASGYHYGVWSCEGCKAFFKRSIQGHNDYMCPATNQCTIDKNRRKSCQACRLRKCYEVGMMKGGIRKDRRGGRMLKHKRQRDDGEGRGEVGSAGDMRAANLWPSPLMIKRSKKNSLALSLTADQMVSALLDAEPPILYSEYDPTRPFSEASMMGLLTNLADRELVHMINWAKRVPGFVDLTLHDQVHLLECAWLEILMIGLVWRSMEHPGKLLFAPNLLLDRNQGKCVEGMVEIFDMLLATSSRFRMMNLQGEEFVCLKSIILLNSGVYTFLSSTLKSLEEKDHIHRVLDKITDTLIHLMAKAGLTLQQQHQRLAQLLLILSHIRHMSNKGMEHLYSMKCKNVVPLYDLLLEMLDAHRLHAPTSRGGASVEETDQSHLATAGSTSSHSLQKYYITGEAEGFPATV
Chain of Thyroid hormone receptor beta (Homo sapiens) (P10828 whole entry, looked up): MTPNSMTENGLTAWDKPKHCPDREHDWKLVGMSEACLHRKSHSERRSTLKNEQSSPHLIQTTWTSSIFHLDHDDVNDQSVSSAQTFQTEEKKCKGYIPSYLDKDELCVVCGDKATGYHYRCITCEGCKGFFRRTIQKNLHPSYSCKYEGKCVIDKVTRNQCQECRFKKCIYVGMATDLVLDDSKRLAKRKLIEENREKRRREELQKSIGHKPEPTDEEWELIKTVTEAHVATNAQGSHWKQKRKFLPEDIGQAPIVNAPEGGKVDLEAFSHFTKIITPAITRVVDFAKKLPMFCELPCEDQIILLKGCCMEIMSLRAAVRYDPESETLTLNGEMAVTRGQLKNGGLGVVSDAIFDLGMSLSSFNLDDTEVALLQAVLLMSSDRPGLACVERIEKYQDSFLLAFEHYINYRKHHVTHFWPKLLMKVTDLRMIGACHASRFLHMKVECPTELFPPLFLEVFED
Chain of Androgen receptor (Homo sapiens) (P10275 whole entry, looked up): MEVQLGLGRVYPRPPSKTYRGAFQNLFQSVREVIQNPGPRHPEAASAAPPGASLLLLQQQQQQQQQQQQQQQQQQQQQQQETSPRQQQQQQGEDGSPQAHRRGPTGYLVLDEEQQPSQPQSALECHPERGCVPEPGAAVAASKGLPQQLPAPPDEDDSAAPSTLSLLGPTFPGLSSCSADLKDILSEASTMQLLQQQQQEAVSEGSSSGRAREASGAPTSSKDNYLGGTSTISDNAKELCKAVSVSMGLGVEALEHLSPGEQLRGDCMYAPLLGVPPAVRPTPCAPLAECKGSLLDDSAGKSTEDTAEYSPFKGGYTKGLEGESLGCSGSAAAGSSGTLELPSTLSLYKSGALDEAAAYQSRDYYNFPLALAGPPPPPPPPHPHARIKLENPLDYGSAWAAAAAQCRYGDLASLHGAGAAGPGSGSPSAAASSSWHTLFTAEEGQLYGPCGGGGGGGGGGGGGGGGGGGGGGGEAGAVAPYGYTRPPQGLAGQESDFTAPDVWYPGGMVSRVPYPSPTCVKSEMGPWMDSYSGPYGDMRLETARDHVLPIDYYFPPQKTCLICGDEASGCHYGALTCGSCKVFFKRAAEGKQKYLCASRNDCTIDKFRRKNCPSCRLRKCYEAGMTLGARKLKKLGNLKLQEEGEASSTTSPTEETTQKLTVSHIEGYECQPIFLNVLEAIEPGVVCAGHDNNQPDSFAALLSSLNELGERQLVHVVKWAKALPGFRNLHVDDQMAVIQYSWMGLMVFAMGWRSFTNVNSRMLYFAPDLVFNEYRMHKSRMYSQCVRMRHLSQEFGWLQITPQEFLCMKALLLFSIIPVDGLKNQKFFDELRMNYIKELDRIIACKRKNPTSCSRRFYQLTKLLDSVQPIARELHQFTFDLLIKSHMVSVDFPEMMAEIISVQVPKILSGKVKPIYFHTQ
Chain of Peroxisome proliferator-activated receptor gamma (Homo sapiens) (P37231 whole entry, looked up): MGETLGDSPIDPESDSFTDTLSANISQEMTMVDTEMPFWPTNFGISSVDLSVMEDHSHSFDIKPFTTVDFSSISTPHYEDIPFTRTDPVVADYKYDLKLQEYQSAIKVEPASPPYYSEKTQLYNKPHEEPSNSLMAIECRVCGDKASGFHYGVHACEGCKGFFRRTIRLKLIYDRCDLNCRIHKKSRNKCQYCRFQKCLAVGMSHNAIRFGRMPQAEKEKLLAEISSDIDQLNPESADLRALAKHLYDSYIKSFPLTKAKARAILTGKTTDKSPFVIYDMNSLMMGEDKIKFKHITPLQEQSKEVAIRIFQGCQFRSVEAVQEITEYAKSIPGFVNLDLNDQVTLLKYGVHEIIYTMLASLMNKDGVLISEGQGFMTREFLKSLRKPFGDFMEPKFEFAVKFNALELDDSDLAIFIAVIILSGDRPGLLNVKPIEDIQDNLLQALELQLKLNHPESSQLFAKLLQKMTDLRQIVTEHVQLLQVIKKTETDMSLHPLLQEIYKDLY
Chain of Glucocorticoid receptor (Homo sapiens) (P04150 whole entry, looked up): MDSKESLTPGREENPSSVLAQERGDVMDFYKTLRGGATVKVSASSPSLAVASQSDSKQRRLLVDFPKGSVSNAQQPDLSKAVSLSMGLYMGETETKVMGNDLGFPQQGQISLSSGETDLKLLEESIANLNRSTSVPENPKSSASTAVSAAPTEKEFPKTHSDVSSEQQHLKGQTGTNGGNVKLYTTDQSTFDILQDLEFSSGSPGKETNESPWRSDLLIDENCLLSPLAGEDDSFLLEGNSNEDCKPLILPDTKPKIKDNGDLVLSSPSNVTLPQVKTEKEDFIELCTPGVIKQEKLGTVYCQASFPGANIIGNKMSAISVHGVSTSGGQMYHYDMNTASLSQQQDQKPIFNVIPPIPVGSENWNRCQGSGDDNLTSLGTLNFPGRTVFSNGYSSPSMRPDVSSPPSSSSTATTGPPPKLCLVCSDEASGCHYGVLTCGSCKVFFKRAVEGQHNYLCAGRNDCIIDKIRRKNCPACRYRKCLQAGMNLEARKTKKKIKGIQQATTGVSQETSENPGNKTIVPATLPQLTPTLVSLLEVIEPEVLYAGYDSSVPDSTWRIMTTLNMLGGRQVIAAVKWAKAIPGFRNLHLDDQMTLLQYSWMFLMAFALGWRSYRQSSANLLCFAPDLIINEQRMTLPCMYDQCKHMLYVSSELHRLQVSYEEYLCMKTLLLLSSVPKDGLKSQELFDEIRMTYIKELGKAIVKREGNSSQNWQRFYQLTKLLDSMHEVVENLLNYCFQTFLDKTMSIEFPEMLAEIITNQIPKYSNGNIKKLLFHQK

With `CCc1ccccc1OC[C@@H](O)CN[C@H]1CCCc2ccccc21`, the compound was called inactive in experiment [1].
The same measure, in the same setting: the entry for `CN(C)CCCn1cc(C2=C(c3c[nH]c4ccccc34)C(=O)NC2=O)c2ccccc21` is “inactive”.
Take `COC(C)=O`: the outcome in experiment [2], in experiment [4], in experiment [8], in experiment [9], in experiment [11] and in experiment [12] was inactive. Besides, the Potency entry in [3] and in experiment [6] was “inactive” each time. Besides, the activation in experiment [5] was -4.63% (inactive). For the same compound, the max response is 27.1% in [7], -9.31% in [10], -2.37% in experiment [13] and 11.4% (inactive) in [14].
Consider `CC(=O)C1=C(O)C=C2Oc3c(C(C)=O)c(O)c(C)c(O)c3[C@]2(C)C1=O`, for which the outcome in [1] was inactive.
With `CN[C@H]1CC[C@@H](c2ccc(Cl)c(Cl)c2)c2ccccc21`, in experiment [15], the Potency was 14.1 µM (active).
In the case of `C=Cc1ccccc1`, the call in experiment [2], in experiment [8], in experiment [9], in experiment [17], in experiment [18] and in experiment [11] was inactive. Moreover, the Potency result in experiment [3] and in experiment [16] was “inactive” in each case. Moreover, the max response in experiment [7] was -7.04% and -9%; in experiment [10], -4.91%; in experiment [13], -10.4% and -6.3%; in experiment [14], 1.17% (inactive) and -1.22% (inactive).
For `CCCCCCCCCC(=O)O`, the activation in [19] was -19.5% (inactive) and -1.38% (inactive); in [5] it was -0.446% (inactive). In addition, the Potency result in experiment [20] and in [6] was “inactive” in each case. The max response is 24% in experiment [7]; 6.89% and 0.0203% in experiment [10]; 6.37% and -10.5% in experiment [13]; -2.15% (inactive) and -5.65% (inactive) in experiment [14]. For the same compound, the compound was called inactive in experiment [8], in experiment [17], in [18], in experiment [11] and in experiment [12].
Regarding `O=C(O)CC(O)(CC(=O)O)C(=O)O`, the Potency result in [3] and in experiment [6] was “inactive” in each case. Moreover, the max response in experiment [7] is -9.3% and -1.59% and -15.8%; in experiment [10] it was 2.81% and -9.62% and -10.5%; in experiment [13], -2.45% and -5.52% and -2.31%; in experiment [14] it was -0.99% (inactive) and 3.25% (inactive) and -0.625% (inactive). Moreover, the outcome in [8], in experiment [9], in experiment [17], in [18], in experiment [11] and in [12] was inactive.
